SMILES strings stand for the structures. “And” between values parts separate entries of the source, which are not always exact repeats. Equal entries are not always repeated. Among all 16,000 compounds or so, about 2,600 (16%) were called active. Not shown: some 20% with an inconclusive outcome. The call rests on the fitted dose curve; in most records, active means well fitted curve in the direction sought with a large enough effect; inconclusive means small, poorly fitted or top-dose-only effect, or effect the other way; inactive means no such curve, though single readings can be large or run the other way. The list is a sample of the results.

Broadly, the AC50 is the concentration giving half of the maximal activity seen.
On the % scale 0 is the no-effect control and ±100 the full control effect.

Cytochrome P450 2D6 (Homo sapiens), sequence (P10635 whole entry, looked up): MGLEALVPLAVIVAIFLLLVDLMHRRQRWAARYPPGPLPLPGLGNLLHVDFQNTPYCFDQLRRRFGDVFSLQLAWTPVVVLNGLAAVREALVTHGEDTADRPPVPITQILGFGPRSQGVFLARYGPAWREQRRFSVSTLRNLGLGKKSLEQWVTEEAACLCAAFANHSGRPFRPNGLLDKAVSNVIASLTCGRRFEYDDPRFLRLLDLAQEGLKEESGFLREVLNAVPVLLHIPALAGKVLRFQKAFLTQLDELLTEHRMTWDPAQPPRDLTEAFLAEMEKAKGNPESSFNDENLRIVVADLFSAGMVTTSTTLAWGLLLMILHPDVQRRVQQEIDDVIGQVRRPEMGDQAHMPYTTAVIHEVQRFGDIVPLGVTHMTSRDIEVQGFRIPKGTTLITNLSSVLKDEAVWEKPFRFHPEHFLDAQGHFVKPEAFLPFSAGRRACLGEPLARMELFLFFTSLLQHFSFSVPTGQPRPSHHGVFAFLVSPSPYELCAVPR

This test concerns the target Cytochrome P450 2D6 (Homo sapiens) (UniProt P10635). The test is described as follows: Cytochrome panel assay with activity outcomes. Particulars: recombinant CYP, pro-luciferin dealkylation, luminescence, p450-cyp2d6; series mostly up to 57.1 µM.
As for `CC(=O)NC(CCS(C)(=O)=O)C(=O)Nc1c(F)cccc1F` (configuration not stated), the AC50 result is “inactive”.
Consider `CC(=O)Nc1ccc(S(=O)(=O)N2CCN(c3nc(NC4CCCC4)c4ccccc4n3)CC2)cc1`, for which the AC50 is 12.6 µM (active).
With `CSc1nc(Sc2cccc(Cl)c2)c2ccccc2n1`, the AC50 result is “inactive”.
Turning to `O=C(O)C1=CCCNC1`, the AC50 result was “inactive”.
As for `O=C(NNC(=O)c1ccccc1-n1cccc1)c1ccc(Cl)c(Cl)c1`, the AC50 result was “inactive”.
Turning to `O=C1C2=C(NC(=S)NC2c2ccc(Cl)cc2)NC(c2ccc(Cl)cc2)N1c1ccc(Cl)cc1` (configuration not stated), the AC50 was 15.8 µM (active).
With `O=C(NCc1ccco1)c1nc2c(nnn2Cc2cccc(Cl)c2)c(=O)[nH]1`, the AC50 entry was “inactive”.
For the compound `COc1ccc(NC(=O)N2CCCC3(CCNCC3)C2)cc1`, the AC50 result is “inactive”.
With `Cc1noc(C)c1C(=O)N1CCC2(CCCN(C(=O)NC(C)C)C2)CC1`, the AC50 result was “inactive”.
As for `NC(N)=N/N=C(/c1ccccc1)c1ccc(O)cc1O`, the half-maximal activity concentration (AC50) was 1.26 µM (active).
In the case of `Cc1ccccc1-c1nccc(NCc2cccs2)n1`, the concentration at half-maximal activity (AC50) was 2.51 µM (active).
For `CC(C)NC(=O)N1CCC2(CC1)CCN(C(=O)c1ccco1)CC2`, the AC50 entry was “inactive”.
As to `Cn1cc(-c2nc3cnc(N4CCNCC4)nc3n(-c3ccccc3)c2=O)c2ccccc21`, the AC50 entry is “inactive”.
With `CN(C)[C@H]1C(=O)C(C(=O)NCN2CCCC2)=C(O)[C@]2(O)C(=O)C3=C(O)c4c(O)cccc4[C@@](C)(O)[C@H]3C[C@@H]12`, the AC50 entry was “inactive”.
On to `C[N+]1(CCCC[N+]2(C)CCCCCCC2)CCCCCCC1`, for which the activity, negative = inhibition is -7.84% [at 11.4 µM] (inactive).
`Cc1ccc(C(=O)C(OC(=O)CCC(=O)Nc2cccc(C)c2)c2ccccc2)cc1` (configuration not stated): the AC50 is 28.2 µM (active).
Same read-out and setting: to `Cc1cccc(NC(=O)C23CCC(C)(C2Br)C3(C)C)c1` (configuration not stated) belongs “inactive”.
On to `N#Cc1ccc(CN2CCCC3(CCN(C(=O)c4cccc(F)c4)CC3)C2)cc1`, for which the AC50 result is “inactive”.
With `CCOc1ccc(/C(O)=C2/C(=O)C(=O)N(CCOCCO)C2c2cccnc2)cc1` (configuration not stated), the AC50 result is “inactive”.
In the case of `CC1=CC(=O)N(c2cccc(C(F)(F)F)c2)C1c1ccc(Cl)cc1` (configuration not stated), the concentration at half-maximal activity (AC50) was 2.51 µM (active).
For `CC1(C)OC(=O)C(=CNc2cccc(O)c2)C(=O)O1`, the AC50 result is “inactive”.
`CC1(C)CC(=O)C2=C(C1)N(c1ccc(F)cc1)C(N)=C(C#N)C2c1cccs1` (configuration not stated): the AC50 entry is “inactive”.
`NC(=O)c1nnn(Cc2cc(Cl)c(C(=O)c3ccc(Cl)cc3)c(Cl)c2)c1N`: the activity, negative = inhibition was -20.8% [at 11.4 µM] (inactive).
As for `COCCCn1nnnc1SCC(=O)N1CCCC1`, the AC50 result was “inactive”.
On to `C[C@@]1(C(=O)O)CCC[C@@H]1C(=O)O`, for which the activity, negative = inhibition is 9.41% [at 11.4 µM] (inactive).
In the case of `Cc1ncc(N=Nc2ccccc2Cl)c(-c2ccccc2)n1`, the AC50 result is “inactive”.
The same measure, in the same setting: to `O=C(COc1ccc2ccccc2c1)N1CCN(C(=O)c2cccnc2)CC1` belongs “inactive”.
The same measure, in the same setting: to `COc1ccc2oc(-c3ccc(C)c(NC(=O)c4ccc(N5CCOCC5)c([N+](=O)[O-])c4)c3)nc2c1` belongs “inactive”; to `COc1ccccc1-c1nc(NCCNC(C)=O)c2ccccc2n1`, 6.31 µM (active); to `O=S1(=O)C=C(SCc2cccc(Cl)c2)Nc2ccccc21`, 12.6 µM (active).
Still for that read-out and setting: to `O=C(N/N=C/c1c[nH]c2ccc(Br)cc12)c1ccn(Cc2ccc(Cl)cc2)n1` belongs 12.6 µM (active); to `CSCCC(NC=C1C(=O)OC(C)(C)OC1=O)C(=O)O` (configuration not stated), “inactive”.
As for `COC(=O)c1c(NC(=O)C(C)(C)C)sc2c1C(C(=O)OC)CC2` (configuration not stated), the AC50 entry was “inactive”.
In the case of `O=C(O)c1ccccc1C(=O)Nc1cc2c(cc1Br)-c1ccccc1C2=O`, the activity, negative = inhibition was 16.7% [at 11.4 µM] (inactive).
For `Cc1ccccc1-c1nc(Nc2ccncc2)c2ccccc2n1`, the AC50 result is “inactive”.
Same read-out and setting: to `Nc1cc(=O)[nH]c(N)n1` belongs “inactive”; to `CC(C)CN1CCC2(CC1)CCN(S(=O)(=O)c1ccccc1)CC2`, 1 µM (active).
As to `Cc1ccccc1-c1nc(-n2ccnc2)c2ccccc2n1`, the AC50 is 15.8 µM (active).
On to `CNc1ncnc2ccc(-c3ccccc3C#N)cc12`, for which the AC50 entry was “inactive”.
Regarding `CC(C)(C)c1ccc(COC(=O)CNC(=O)CNC(=O)Cc2ccccc2)cc1`, the AC50 result was “inactive”.
As for `O=C(/C=C/c1ccco1)NC(=S)Nc1ccc(N2CCOCC2)c(Cl)c1`, the AC50 result is “inactive”.
For `CCc1ccc(C(=O)COC(=O)c2cccc(N3C(=O)c4c(C)nc5ccccc5c4C3=O)c2)cc1`, the AC50 entry was “inactive”.
For the compound `CCc1c(C(C)O)oc2ccc3c(C)cc(=O)oc3c12` (configuration not stated), the AC50 entry was “inactive”.
Turning to `O=C1c2c(O)cc(O)cc2O[C@@H](c2ccc(O)c(O)c2)[C@H]1O`, the AC50 result was “inactive”.
Still for that read-out and setting: as for `CCS(=O)(=O)N1CCC(C(=O)NCCCN2CCCC2)CC1`, the entry is “inactive”.
For the compound `CCOC(=O)COc1c(OC)cc(Cl)cc1C1Nc2ccccc2C(=O)N1c1ccc(F)cc1` (configuration not stated), the AC50 entry was “inactive”.
Regarding `O=c1ccc(NS(=O)(=O)c2ccc(Cl)cc2)cn1Cc1ccc(Cl)c(Cl)c1`, the AC50 was 7.94 µM (active).
On to `CC1=NN(c2ccccc2)C(=O)/C1=C\N1CC(C)OC(C)C1` (configuration not stated), for which the AC50 result is “inactive”.
`COc1ccc(Oc2ncc3nc(-c4cn(C)c5ccccc45)c(=O)n(C)c3n2)cc1`: the AC50 entry was “inactive”.
As to `NCCCNCCCCNCCCN`, the AC50 entry is “inactive”.
Still for that read-out and setting: as for `CS(=O)(=O)N1CCC2(CCN(c3cccc(-c4ccccc4)c3)CC2)CC1`, the entry is “inactive”.
For `CCN1CCCC1Cn1cnc2c([nH]c3ccc(C)cc32)c1=O` (configuration not stated), the AC50 was 4.47 µM (active).
As to `CC(C)COP(=O)(OCC(C)C)C(O)c1ccccc1F` (configuration not stated), the AC50 result is “inactive”.
Turning to `Cc1ccc(C)c(CN2C(=O)C3CCCN3c3ccc(S(=O)(=O)N4CCOCC4)cc32)c1` (configuration not stated), the AC50 entry is “inactive”.
In the case of `COc1ccc(CN(CCN(C)C)c2ccccn2)cc1`, the concentration at half-maximal activity (AC50) is 501 nM (active) and 126 nM (active) and 100 nM (active).
Same read-out and setting: as for `Cc1ccc(OCC(=O)Nc2ccccc2N2CCOCC2)c(C)c1`, the entry is “inactive”; as for `CCOc1c(Cl)cc(C(=O)Nc2ccccc2-c2ccccc2)cc1Cl`, 0.0126 µM (active).
Take `COCCCCC(=NOCCN)c1ccc(C(F)(F)F)cc1`: the AC50 is 3.98 µM (active).
The same measure, in the same setting: as for `COc1ccc(-c2ccc(=O)n(CC(=O)Nc3nnc(C(C)C)s3)n2)cc1OC`, the entry is “inactive”; as for `O=C1CC(c2ccc3c(c2)OCO3)Sc2nc3ccccc3n21` (configuration not stated), 8.91 µM (active).
As for `CCOC(=O)c1c(C)oc2c1cc(O)c1ccccc12`, the AC50 entry was “inactive”.
`COc1ncc2nc(-c3cccs3)c(=O)n(CCc3ccccc3)c2n1`: the AC50 entry was “inactive”.
Still for that read-out and setting: as for `CC(=O)c1cn(CCCCCCCCCCn2cc(C(C)=O)c(=O)[nH]c2=O)c(=O)[nH]c1=O`, the entry is “inactive”; as for `N[C@H](C(=O)N[C@@H]1C(=O)N2C(C(=O)O)=C(Cl)CS[C@@H]12)c1ccccc1`, “inactive”.
For `CCNc1ncc2nc(-c3cc(F)cc(F)c3)c(=O)n(-c3ccccc3)c2n1`, the AC50 was 0.1 µM (active).
On to `O=C(Nc1ccccc1)N1CCOCC1`, for which the AC50 result is “inactive”.
As to `CC(CO)(CO)Nc1ncnc2ccccc12`, the activity, negative = inhibition is -4.58% [at 11.4 µM] (inactive).
Take `CN1CCN(c2ncc3nc(-c4ccccc4)c(=O)n(Cc4cccs4)c3n2)CC1`: the AC50 result is “inactive”.
On to `COc1ccc(OC)c(C(=O)CN2C(=O)NC(C)(c3ccccc3)C2=O)c1` (configuration not stated), for which the AC50 result was “inactive”.
Regarding `CCOC(=O)C(Sc1ncnc2c1sc1nc(N3CCOCC3)c3c(c12)CCCC3)c1ccccc1` (configuration not stated), the AC50 result is “inactive”.
For `Cc1ccc(N2CCN(CCC(=O)O)CC2)cc1`, the activity, negative = inhibition is -9.16% [at 11.4 µM] (inactive).
Take `C/C(N)=C(/C#N)C(=O)CSc1nnc(COc2cc(C)ccc2C)o1`: the AC50 result is “inactive”.

The record behind these values is PubChem BioAssay AID1851 (National Center for Advancing Translational Sciences (NCATS), 2009).
